For 14 compounds, z-score results are on record in PubChem BioAssay.

Activity calls are given as the source filed them.

The nature of experiment [1]: A549 cell viability effects, profiling panel, calcein-AM fluorescence, 48 h, basal (AID 1162). The following applies: higher = more signal.
Experiment [2] in a line: adipocyte viability effects, profiling panel, cell-based, 3T3-L1 adipocytes, calcein-AM fluorescence, 48 h, basal (AID 1163). The following applies: 3T3-L1 adipocytes viability, higher = more signal.
Experiment [3] is described as follows: HepG2 cell viability effects, profiling panel, calcein-AM fluorescence, 48 h, basal (AID 1164). The note with it: higher = more signal.
Experiment [4] can be described thus: MM1S cell viability effects, profiling panel, calcein-AM fluorescence, 48 h, basal (AID 1165).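 Note: viability of MM1S multiple myeloma cells under basal unstimulated conditions.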 The note with it: higher = more signal.
The nature of experiment [5]: basal RPMI8226 viability, no added stimulus, profiling panel, cell-based, calcein-AM fluorescence, 48 h, PK04 Diversity Set (AID 1166).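 Note: cells grown under basal conditions without added stimulus.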 The note with it: RPMI8226 myeloma viability, higher = more signal.
Experiment [6] can be described thus: basal HepG2 mitochondrial membrane potential changes, profiling panel, cell-based, JC-1 fluorescence, 24 h, 100 nL compound (AID 1167). The note with it: higher = more signal.
A short description of experiment [7]: basal 3T3-L1 adipocyte mitochondrial potential changes, profiling panel, cell-based, JC-1 fluorescence, 3T3-L1 adipocytes, 24 h, 100 nL compound (AID 1168). The following applies: JC-1 mitochondrial fluorescence, higher = more signal, called active from +8 up or from −8 down.
Experiment [8] is described as follows: basal RPMI8226 mitochondrial membrane potential changes, profiling panel, cell-based, JC-1 fluorescence, 24 h, 100 nL compound (AID 1169). The following applies: RPMI8226 myeloma, JC-1 mitochondrial potential fluorescence, higher = more signal.
Experiment [9] can be described thus: basal MM1S mitochondrial membrane potential changes, profiling panel, cell-based, JC-1 fluorescence, 24 h, 100 nL compound (AID 1170). The following applies: higher = more signal.
Experiment [10] can be described thus: A549 lung cancer cell viability effects, profiling panel, resazurin fluorescence, 24 h, PK04 Diversity Set (AID 1171). The note with it: higher = more signal, called active from +8 up or from −8 down.
Note: test concentration not given here.

With `C#CCN(C(=O)OC(C)(C)C)[C@H](CO)c1ccccc1`, the z-score in [1] was -0.413; in experiment [2] it was -0.24; in experiment [3], -1.51; in experiment [4], -0.404; in [5], -0.404; in [6], -1.16. Further, the z-score in experiment [7] was 0.0135 (inactive); in [8], 0.136; in [9], -0.125; in experiment [10], 0.659 (inactive).
In the case of `COC(=O)[C@@]1(Cc2ccc(F)cc2)[C@H]2c3cc(C(=O)N(C)C)n(Cc4ccsc4Br)c3C[C@H]2CN1C(=O)c1ccccc1`, the z-score in experiment [1] was -0.981; in experiment [2], -0.291; in experiment [3] it was 0.191; in [4], -0.766; in experiment [5], -0.985; in experiment [6], 2.64. The z-score was 0.18 (inactive) in [7], 0.415 in experiment [8], -1.17 in experiment [9] and -0.836 (inactive) in [10].
With `COC(=O)c1ccc(OC)c(/C=C\CC(OC(=O)c2ccncc2)c2ccccc2)c1` (stereo not given), the z-score in experiment [1] was 1.46; in experiment [2], -0.347; in [3], 1.04; in experiment [4] it was -1.64; in [5], -1.5; in experiment [6], 0.615. In addition, the z-score in experiment [7] was 0.202 (inactive); in [8], -0.177; in experiment [9] it was 0.148; in experiment [10] it was 0.271 (inactive).
Turning to `Cc1cccc([C@H]2C[C@H]3C(Br)=C[C@@]2(CO)C(=O)[C@]32CO2)c1`, the z-score in experiment [1] was -0.602; in [2], 0.0875; in experiment [3], -0.729; in [4] it was -2.43; in experiment [5], -0.551; in experiment [6] it was -2.11. Moreover, the z-score was -0.0495 (inactive) in experiment [7], -0.0551 in experiment [8], -0.876 in [9] and 0.393 (inactive) in experiment [10].
Consider `CN1C(=O)C2C(C1=O)C1C=C(CCCO)C2C(C2CC2)N1C` (stereo not given), for which the z-score is -0.0397 in [1]; -0.333 in [2]; 0.019 in experiment [3]; 0.828 in [4]; 0.929 in experiment [5]; 1.18 in [6]. In addition, the z-score in [7] is 0.693 (inactive); in [8], -0.786; in experiment [9], -0.641; in experiment [10], -1.61 (inactive).
Take `Cc1ccc(S[C@]2(C(=O)NCC(C)C)CC(=O)N(C(C)C)[C@@H]2c2ccc(CO)cc2I)cc1`: the z-score in experiment [1] is 1.97; in experiment [2], 0.508; in [3], 0.867; in experiment [4], -2.41; in experiment [5], -2.03; in [6], 0.978. In addition, the z-score in [7] was 0.953 (inactive); in experiment [8], -0.94; in experiment [9], -1.19; in [10], 0.677 (inactive).
Turning to `O=C1O[C@@H](c2ccccc2)[C@@H](c2ccccc2)N2[C@@H](c3ccc(OCCO)cc3)[C@]3(C(=O)Nc4ccc(C#CC5=CCCCC5)cc43)[C@@H](C(=O)Nc3nc4ccccc4s3)[C@H]12`, the z-score was 0.583 in experiment [1]; 0.0884 in experiment [2]; 0.803 in experiment [3]; -1.69 in experiment [4]; -2.18 in experiment [5]; -3.08 in experiment [6]. For the same compound, the z-score in experiment [7] was -0.395 (inactive); in experiment [8], -1.12; in experiment [9] it was -1.92; in [10], -1.27 (inactive).
On to `COc1ccc([Si](C)(C)[C@H]2[C@H](CC(=O)N(CCO)Cc3ccccc3)O[C@@]3(C(=O)N(c4ccccc4)c4ccccc43)[C@@H]2C)cc1`, for which the z-score in experiment [1] was -3.41; in experiment [2], -1.38; in experiment [3], -4.61; in experiment [4], -2.69; in experiment [5] it was -4.38; in experiment [6], -2.35. Besides, the z-score in experiment [7] was 0.938 (inactive); in experiment [8], -1.11; in experiment [9] it was -2.27; in experiment [10], -3.43 (inactive).
On to `O=C(N1CCOCC1)[C@]1(CCS(=O)(=O)c2ccccc2)N=C(c2ccc(OCCCO)cc2)O[C@@H]1c1ccccc1`, for which the z-score was 0.569 in experiment [1]; 1.29 in experiment [2]; 0.176 in experiment [3]; -0.345 in experiment [4]; -0.0091 in [5]; 1.43 in experiment [6]. Besides, the z-score in experiment [7] was 1.14 (inactive); in experiment [8], -0.176; in experiment [9], -0.424; in experiment [10], 0.54 (inactive).
Take `COc1ccc(CCNC(=O)[C@@]2(C)c3ccccc3C(=O)N(Cc3ccc(OC(F)(F)F)cc3)[C@H]2c2ccc(CO)cc2)cc1`: the z-score in experiment [1] is 0.109; in [2], 0.965; in [3] it was -0.0665; in [4], -2.23; in [5], -2.3; in [6], 2.56. The z-score was 0.434 (inactive) in [7], -0.114 in [8], 0.0946 in [9] and 2.43 (inactive) in experiment [10].
Take `CC1CC/C=C\[C@H]2OC34C=CCN(C(C)C)C(=O)[C@H]3N(C(C)CO)C(=O)[C@@H]4C2C(=O)O1` (stereo not given in full): the z-score was -0.784 in experiment [1]; 0.534 in experiment [2]; 0.517 in experiment [3]; -0.245 in [4]; 0.819 in experiment [5]; 0.674 in [6]. Besides, the z-score is 0.164 (inactive) in experiment [7], 0.851 in experiment [8], -0.869 in [9] and 0.574 (inactive) in experiment [10].
With `CC(=O)NCCCC[C@@H]1NC(=O)[C@H]2C[C@@H](C(=O)NCCCCCN)[C@@H](c3ccc(O)cc3)N2C1=O`, the z-score in experiment [1] was -0.754; in experiment [2], 0.311; in [3], -0.926; in [4], -0.0917; in experiment [5] it was -0.556; in experiment [6], -0.659. The z-score in experiment [7] was -0.34 (inactive); in [8] it was 0.135; in [9], 0.353; in experiment [10] it was -0.0632 (inactive).
With `CC1CC/C=C\[C@H]2OC34C=CCN(CCN5CCOCC5)C(=O)[C@H]3N(C(CO)C(C)C)C(=O)[C@@H]4C2C(=O)O1` (stereo not given in full), the z-score in experiment [1] was 0.0685; in experiment [2], -1.26; in experiment [3], 0.545; in experiment [4], -0.515; in [5] it was 0.0582; in experiment [6] it was -0.989. For the same compound, the z-score in experiment [7] is -0.161 (inactive); in experiment [8] it was 0.19; in [9] it was -0.308; in [10], -0.37 (inactive).
As to `COc1ccc([Si](C)(C)[C@H]2[C@H](CC(=O)N3CCC[C@H]3CO)O[C@@]3(C(=O)N(C)c4ccccc43)[C@@H]2C)cc1`, the z-score in [1] is 0.183; in [2], -0.522; in [3], 0.233; in [4], 0.0008; in [5], 0.143; in [6], -1.03. Moreover, the z-score is -0.223 (inactive) in experiment [7], 0.812 in experiment [8], -0.265 in [9] and -0.394 (inactive) in experiment [10].
